# Shown is part of a subset that was picked to be rich in hits.
# Cruzain inh Det – inhibitors of Trypanosoma cruzi cruzain with detergent; P25779; purified cruzain, Z-FR-AMC fluorescence, 0.01% Triton; Potency, µM, hits mostly inhibitors; 200,000 compounds, 0.43% hits; note: nearly all actives have a fitted effect of over 40% in size
# Target sequence (P25779 123-467 limits assumed): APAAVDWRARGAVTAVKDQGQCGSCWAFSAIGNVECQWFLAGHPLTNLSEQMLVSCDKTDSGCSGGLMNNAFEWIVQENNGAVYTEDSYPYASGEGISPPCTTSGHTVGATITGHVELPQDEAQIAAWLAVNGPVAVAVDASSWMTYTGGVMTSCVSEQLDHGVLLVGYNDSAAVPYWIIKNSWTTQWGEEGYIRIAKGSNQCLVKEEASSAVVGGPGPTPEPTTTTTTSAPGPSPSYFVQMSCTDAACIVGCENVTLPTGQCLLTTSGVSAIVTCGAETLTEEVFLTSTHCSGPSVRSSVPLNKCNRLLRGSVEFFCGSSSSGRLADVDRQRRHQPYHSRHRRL
#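 Z-FR-AMC hydrolysis (2 uM substrate) by cruzain (1.5 nM) monitored kinetically at ex 360/em 450 nm after 15 min room-temperature compound exposure; 0.01% Triton X-100, pH 5.5, 5 mM DTT.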
# Cruzain noTriton – cruzain (T. cruzi) inhibition without detergent. P25779. purified cruzain, Z-FR-AMC fluorescence, no detergent. Potency, µM, actives largely listed as inhibitors. 200,000 compounds, 2.3% hits. AID 1476; note: nearly all actives have a fitted effect of over 40% in size
#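 Detergent-free condition (0.00005% Triton X-100) in acetate buffer pH 5.5 with DTT. 1.5 nM enzyme and compound were pre-mixed 15 min, then 2 uM Z-FR-AMC substrate added; reaction progress from fluorescence change between first and third reads (60 s).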
# NS1 inh – influenza NS1 inhibition. Potency, µM (highest dose often 46.1 µM). 270,000 compounds, 0.4% hits. AID 2326; calls by dose curve; note: actives are rising curves; nearly all actives have a fitted effect of over 50% in size
#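 Growth recovery, yeast-based: influenza A NS1 expressed in S. cerevisiae causes slow growth, and suppressors are detected by OD600. The parent strain without NS1 is used as positive control.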
# Hits are given with their value; – = inactive; ? = inconclusive; · = no result shown. Unless noted, calls come from the whole dose curve; as a rule, active = well fitted curve in the direction sought with a large enough effect; inconclusive = small, poorly fitted or top-dose-only effect, or another doubt; inactive = no such curve, though single readings can be large; an effect the other way counts as inactive or inconclusive.
SMILES,Cruzain inh Det,Cruzain noTriton,NS1 inh
CCc1ccc(-n2c(=O)c3cccnc3n2CC(=O)Nc2cc(OC)ccc2OC)cc1,–,–,·
Cc1ccc(C(=O)CSc2nn3c(=O)c(C(C)(C)C)nnc3s2)cc1,–,–,–
COc1cc(C2NC(=O)NC(C)=C2C(=O)Nc2cc(C)cc(C)c2)ccc1O (stereo not drawn),–,–,·
Cc1cccc(N2CCN(C(=O)Cn3cnc4sc(C)c(S(=O)(=O)N5CCN(c6ncccn6)CC5)c4c3=O)CC2C)c1 (stereo not drawn),–,?,·
COc1cc(-c2nc(-c3ccc4c(c3)-c3ccccc3S4(=O)=O)c(-c3ccccc3)[nH]2)cc(OC)c1OC,–,–,–
O=C(Cn1c(=O)n(-c2ccc(Cl)cc2)c(=O)c2c3c(sc21)CCC3)c1ccc(F)cc1,–,–,·
COc1ccc(/C=N/NC(=O)C(=O)/C=C2\NC3(CCCC3)Cc3ccccc32)cc1,–,?,–
CC12CCC(C(=O)N(CSC(=S)N/N=C\c3ccccc3)C1=O)C2(C)C (stereo not drawn),–,–,?
COc1ccc(-c2coc3cc4oc(=O)cc(-c5ccccc5)c4cc23)cc1F,–,10µM,–
CC(C)(C)c1ccc(Oc2coc3cc(OCC(=O)O)ccc3c2=O)cc1,·,·,–
[N-]=[N+]=[N-],–,–,·
O=C(NCC(c1cccnc1)N1CCN(c2ccccc2F)CC1)C(=O)Nc1ccc(F)cc1F (stereo not drawn),–,–,·
CNC(=O)c1[nH]cnc1C(=O)N[C@@H](Cc1ccccc1)C(=O)OCc1ccccc1,·,·,–
O=C(N/N=C/c1ccc(Cl)c([N+](=O)[O-])c1)c1ccc2nc[nH]c2c1,–,–,–
O=C(O)c1ccc2cc(-c3ccc(O)c(C45CC6CC(CC(C6)C4)C5)c3)ccc2c1,?,–,·
Cc1cc(C)cc(OCC(=O)Nc2ccc(-c3nc4ccccc4o3)cc2)c1,–,–,·
CC(C)(C)c1ccc(OCc2ccc(C(=O)N/N=C3\CC4CC=CC34)cc2)cc1 (stereo not drawn),–,–,–
O=C(Nc1ccc(O)c(-c2nc3ccccc3o2)c1)C1(c2ccc(Br)cc2)CCCC1,–,5µM,–
CCCCOc1ccccc1C(=O)N(Cc1cccc(F)c1)C1CCS(=O)(=O)C1 (stereo not drawn),–,–,·
COc1ccc2c(C)c(CCC(=O)NCCc3ccc(OC)c(OC)c3)c(=O)oc2c1,–,–,·
Cc1ccc2nc(-c3ccc(NC(=O)COC(=O)c4ccc([N+](=O)[O-])o4)cc3)sc2c1,–,16µM,–
COc1ccccc1-c1nn(CCC(=O)Nc2ccccc2)c2nc(C)cc(C)c12,–,?,·
O=C(Nc1cccc(NC(=O)c2ccc(-c3ccc(Br)cc3)o2)c1)c1ccccc1,–,5µM,–
NC(=S)N=Nc1c(O)n(CC(=O)Nc2ccccc2)c2ccccc12,·,·,–
CCOc1ccc(C2=C(C=Nc3c(C)n(C)n(-c4ccccc4)c3=O)C(c3ccc(F)cc3)c3ccccc3O2)cc1 (stereo not drawn),–,3.2µM,–
SMILES,Cruzain inh Det,Cruzain noTriton,NS1 inh
CSc1cccc(-n2cc(-c3ccc4c(c3)OCO4)[nH]c2=O)c1,–,32µM,–
CC1=NN(c2nc(-c3ccc(C)cc3)cs2)C(=O)C1N=Nc1cccc(C)c1 (stereo not drawn),–,13µM,–
COc1cccc(-c2coc3ccc(Br)cc3c2=O)c1,–,–,·
COc1cc2c(cc1OC)C(c1c[nH]c3ccccc13)NCC2 (stereo not drawn),–,–,·
CC1C(=O)OC2CC34C5CC(C(C)(C)C)C36C(OC(=O)C6O)OC4(C(=O)O5)C21O (stereo not drawn),–,–,·
Cc1cccc(NC(=O)CS(=O)(=O)c2nc(-c3ccccc3)cn2-c2cccc(Cl)c2)c1C,–,10µM,·
Cc1sc2nc(SCc3nc4ccccc4[nH]3)n(Cc3ccco3)c(=O)c2c1C,–,32µM,–
CN1C(=O)C(=O)N(CC(=O)N2CCc3ccccc32)C1=O,–,–,–
Cc1cccc(C(=O)Nc2nnc(SCC(=O)NC3CC3)s2)c1,·,·,–
CC1CCN(c2ccccc2NC(=S)NC(=O)c2ccc(-c3cccc([N+](=O)[O-])c3)o2)CC1,–,7.9µM,–
Cc1ccc2nc(Cl)c3cc(C(=O)NC4CCC(C)CC4)sc3c2c1 (stereo not drawn),–,–,·
Cc1ccc([N+](=O)[O-])cc1NC(=S)NC(=O)C(C)(C)C,–,–,–
CCc1ccc(Cn2nnc(C(=O)Nc3ccc(OC)cc3OC)c2N)cc1,–,25µM,–
Fc1ccc(C2=CC(c3cccs3)n3nnnc3N2)cc1 (stereo not drawn),·,·,–
COc1ccc2c(c1[N+](=O)[O-])CCC/C2=N/OC(=O)c1cccc2ccccc12,–,20µM,–
O=C(CSc1nnc(COc2cccc3ccccc23)o1)N1c2ccccc2CCc2ccccc21,–,13µM,–
CCOC(=O)c1cccc(NC(=O)CCn2c(-c3ccc(F)cc3)cc(C(=O)OCC)c2C)c1,–,–,·
COCc1cc(C)n(CC(=O)Nc2cccc(C(C)=O)c2)c(=O)c1C#N,–,–,·
CCOC(=O)c1ccc(N2CCN(c3cccc(Cl)c3)CC2)c(NC(=O)Nc2ccc(Cl)cc2)c1,–,3.98µM,·
COC(=O)C(C(=O)OC)C(Cc1cc(F)cc(F)c1F)NC=O (stereo not drawn),–,–,·
CCOc1cc(C(=O)Nc2ccc(NC(=O)c3cc4ccccc4o3)c(OC)c2)cc(OCC)c1OCC,–,–,·
CCc1ccc(NC(=O)CC2C(=O)N(c3ccc(F)cc3)C(=O)N2Cc2ccc(F)cc2)cc1 (stereo not drawn),–,–,·
O=C(Cn1nnc2c(sc3nc4c(c(-c5ccccc5)c32)CCC4)c1=O)c1ccccc1,–,25µM,–
CC(=O)Oc1ccc(/C=C2/C(=O)N(c3ccccc3)N=C2C)cc1,·,·,–
O=[N+]([O-])c1cc(-c2cnc3ccccc3n2)ccc1Oc1ccc(Br)cc1,–,25µM,?
SMILES,Cruzain inh Det,Cruzain noTriton,NS1 inh
CCOC(=O)C1=C(CSc2nc3ccccc3s2)NC(=O)NC1c1ccc(OC)cc1 (stereo not drawn),–,25µM,–
CCn1c(SCC(=O)N2CCC(C)CC2)nnc1-c1ccccc1O,–,–,·
COc1ccc(-c2noc(-c3ccc(NCc4ccccc4OC)c([N+](=O)[O-])c3)n2)cc1,–,–,·
CCc1cccc(CC)c1NC(=O)Cn1nnc2sc3c(c2c1=O)CCCC3,–,–,·
COc1ccccc1NS(=O)(=O)c1cc(NC(=O)c2cccs2)ccc1N1CCCC1,–,?,–
O=C(CSc1nc2ccccc2nc1Cc1ccc(Cl)cc1)NCCc1ccccc1,–,–,·
CCC(=O)Nc1sc(Cc2ccc3c(c2)OCO3)c(C)c1C(N)=O,·,·,–
CCOc1ccc(-c2cn3c(n2)sc2cc(C(=O)NCCCN4CCCCC4)ccc23)cc1,–,4µM,·
CCc1ccc(OCC(=O)NNC(=O)CSc2ncnc3sc(C)c(C)c23)cc1,–,20µM,–
Cc1ccc2nc(-c3ccc(NC(=O)COc4ccccc4)cc3)sc2c1,–,?,·
Cc1c(CNC2CCCCC2)c(C(=O)O)c(C)n1Cc1c(F)cccc1Cl,–,–,·
CCC(C(=O)Nc1cc(C(=O)O)ccc1C)c1ccccc1 (stereo not drawn),·,·,–
CN1CCc2ccccc2[C@@H]1Cc1ccccc1NC(=O)c1sc2ccccc2c1Cl,–,–,–
COc1c(C)cccc1C(=O)NC(=S)Nc1ccc2c(c1)Cc1ccccc1-2,–,20µM,–
CC(C)(C)NC(=O)Cn1c(-c2nonc2N)nc2ccccc21,–,–,–
COc1ccc(C(=O)Nc2ccc3c(c2)Cc2ccccc2-3)cc1,–,10µM,–
